High-throughput results: PubChem, National Center for Advancing Translational Sciences (NCATS)
Pol beta inh = blocks human DNA polymerase beta activity | P06746 | Pol beta primer extension/strand displacement, fluorescence kinetic | 340,000 compounds, 1.3% hits | Potency, µM (highest dose often 114 µM), actives largely listed as inhibitors
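Homogeneous kinetic assay of primer extension and strand displacement by 10 nM Pol beta, preincubated 15 min at room temperature with compound before 50 nM substrate (final) was added. Read at 0 and 10 min; four-parameter Hill fit.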
POLI inh = blocks human DNA polymerase iota activity | Q9UNA4 | Pol iota fluorescent replication assay, 10 min | Potency, µM (series often up to 115 µM), actives largely listed as inhibitors | 390,000 compounds, 1% hits | AID 588590
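Pol iota at 10 nM preincubated 15 min with compounds at room temperature; reaction started with fluorescent substrate, 50 nM final. Fluorescence read kinetically at 0 and 10 min; buffer-only wells as negative control.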
Pol eta inh = DNA polymerase eta (human) inhibition; Q9Y253; recombinant Pol eta, fluorescent DNA replication assay; Potency, µM (titrated, usually from 114 µM), actives largely listed as inhibitors; 390,000 compounds, 1.2% hits; AID 588591
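Pol eta at 10 nM preincubated with compounds 15 min at room temperature; reaction started with fluorescent substrate (50 nM final) and read kinetically at 0 and 10 min.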
WRN inhibitor = blocks human WRN helicase; WRN helicase unwinding, fluorescent forked duplex, kinetic; Potency, µM (doses to about 114 µM), usual class: inhibitors; Q14191; AID 651768; 360,000 compounds, 0.46% hits; further: nearly all actives have a fitted effect of over 55% in size
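WRN at 20 nM final preincubated with compound 15 min at room temperature; reaction started with 100 nM fluorophore/quencher forked duplex oligonucleotide and 2 mM ATP final. Unwinding followed kinetically by red fluorescence (ex 525, em 598 nm).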
Pol kappa inh = inhibitors of human DNA polymerase kappa; Q9UBT6; purified Pol kappa, fluorescent DNA synthesis assay, 10 min; Potency, µM (doses to about 107 µM), actives largely listed as inhibitors; 400,000 compounds, 0.53% hits; AID 588579
Target sequence (Q9UBT6 whole entry, looked up): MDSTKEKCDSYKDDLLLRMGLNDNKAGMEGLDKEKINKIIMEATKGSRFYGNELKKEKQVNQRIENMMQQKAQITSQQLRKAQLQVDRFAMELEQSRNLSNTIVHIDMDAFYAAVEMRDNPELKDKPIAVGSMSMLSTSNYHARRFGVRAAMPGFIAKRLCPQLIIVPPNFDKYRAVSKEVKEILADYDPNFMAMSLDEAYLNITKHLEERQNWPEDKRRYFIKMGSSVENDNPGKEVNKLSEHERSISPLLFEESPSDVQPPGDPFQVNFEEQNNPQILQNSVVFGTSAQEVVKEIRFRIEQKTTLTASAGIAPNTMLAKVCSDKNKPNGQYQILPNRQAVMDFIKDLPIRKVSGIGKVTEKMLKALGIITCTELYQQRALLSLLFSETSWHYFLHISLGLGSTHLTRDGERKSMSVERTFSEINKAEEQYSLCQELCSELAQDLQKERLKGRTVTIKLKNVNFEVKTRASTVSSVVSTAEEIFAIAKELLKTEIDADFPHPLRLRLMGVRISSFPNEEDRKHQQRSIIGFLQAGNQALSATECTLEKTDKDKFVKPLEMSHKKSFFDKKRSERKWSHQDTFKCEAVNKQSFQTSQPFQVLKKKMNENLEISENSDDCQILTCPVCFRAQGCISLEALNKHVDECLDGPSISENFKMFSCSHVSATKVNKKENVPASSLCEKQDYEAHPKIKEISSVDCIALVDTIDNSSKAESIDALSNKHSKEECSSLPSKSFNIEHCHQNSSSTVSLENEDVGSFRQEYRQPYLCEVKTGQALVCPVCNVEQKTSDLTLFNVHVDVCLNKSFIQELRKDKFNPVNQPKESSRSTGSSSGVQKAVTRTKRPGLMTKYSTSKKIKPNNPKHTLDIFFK
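Kinetic fluorescence readout at 0 and 10 min followed reaction start with substrate at 50 nM final. Beforehand, enzyme (10 nM Pol kappa) stood 15 min with compound at room temperature; buffer-only wells were negative controls.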
A number is an active result; . = inactive; ? = inconclusive; / = no result shown; ! = not confirmed by another sample; [ ] = another dose, or the depositor's remark. Hits are enriched below; roughly 2.3% of the tested compounds scored in any of these assays. The call rests on the fitted dose curve; in most records, active means well fitted curve in the direction sought with a large enough effect; inconclusive means small, poorly fitted or top-dose-only effect, or another doubt; inactive means no such curve, though single readings can be large; an effect the other way counts as inactive or inconclusive.

SMILES	Pol beta inh	POLI inh	Pol eta inh	WRN inhibitor	Pol kappa inh
Cc1cc2ccccc2c[n+]1C	/	.	/	/	.
COc1ccc(C(c2c(C)[nH][nH]c2=O)c2c(C)[nH][nH]c2=O)cc1Br	.	?	.	.	.
Nc1cc(=O)[nH]c(SCC(=O)N2N=C(c3ccc4ccccc4c3)CC2c2ccccc2)n1 (stereo unspecified)	.	45µM	?	.	.
O=C1OC(c2ccc(Br)cc2)=N/C1=C\c1ccco1	.	.	.	.	.
O=C(O)C(Cc1ccc2c(c1)oc1ccccc12)NCP(=O)(O)O (stereo unspecified)	/	/	/	/	.
CCCOC(=O)C1=C(C)CS[C@@H]2[C@H](NC(=O)COc3ccccc3)C(=O)N12	/	.	/	/	.
CCCCCC(=O)Nc1cccc(C2=NOC3(C2)C[C@@H](C(N)=O)N(C(=O)c2cc([N+](=O)[O-])cc([N+](=O)[O-])c2)C3)c1 (stereo partly specified)	.	.	.	.	.
COc1cc(OC)cc(C(=O)Nc2ccc(S(=O)(=O)N3CCCCC3c3cccnc3)cc2)c1 (stereo unspecified)	.	?	.	/	.
COc1cc(/C=C2/C(=O)N(c3ccc(C(=O)O)cc3)N=C2C)cc(OC)c1O	.	1.58µM	?	.[11.6 µM]	.
CCCCCC(=O)NNC(=O)c1ccc(-c2ccccc2)cc1	40µM	?	.	.	.
CCN(CC)c1ccc(NS(=O)(=O)c2cc3[nH]c(=O)c(=O)[nH]c3cc2C)c(C)c1	50µM	?	.	/	?
Cc1ccc(S(=O)(=O)N2CCN(c3nc(-c4ccc(CN5CCNCC5)s4)nc4ccccc34)CC2)cc1	/	.	/	/	.
Cc1ccc(OCC(=O)N/N=C/c2cccn2C)cc1C	.	.	.	.	.
Nc1cccc[n+]1C(c1ccnc2ccccc12)[n+]1ccccc1N	/	.	/	/	.
O=C(NCCc1ccccc1)/C(=C/c1ccco1)c1ccccc1	35µM	.	?	?	.
Cc1cccc(S(=O)Cc2ccc(C(=O)NC3CCCCCC3)o2)c1 (stereo unspecified)	.	.	.	/	.
CS(=O)(=O)Nc1cccc(-c2cn3c(n2)SCC3)c1	.	?	.	.	32µM
O=C1c2ccccc2C(=O)c2c([N+](=O)[O-])ccc(O)c21	?	50µM	32µM	?	.
Cc1cccc(C)c1NC(=O)CN1C(=O)S/C(=C\c2cccn2C)C1=O	.	.	.	.	.
CCCCCCC[n+]1c(/C=C/c2ccc(N(C)C)cc2)sc2ccccc21	/	79µM	/	/	40µM
COc1ccc(C(=O)CSc2nnc(-c3ccco3)c(-c3ccco3)n2)cc1	13µM	?	13µM	?	.
CC[N+](C)(C)c1ccc(/C=C/c2ccnc3ccccc23)cc1	/	79µM	/	/	?
c1ccc(-c2csc3ncnc(N4CCN(Cc5ccc6c(c5)OCO6)CC4)c23)cc1	.	.	.	.	.
CCC1CN(C(=O)N2CCC(C(=O)NCc3cccc(F)c3)CC2)c2cc(C)ccc2O1 (stereo unspecified)	.	79µM	.	/	?
O=C(O)CN1C(=O)/C(=C\c2cn(-c3ccccc3)nc2-c2ccccc2)SC1=S	?	?	.	.	.
SMILES	Pol beta inh	POLI inh	Pol eta inh	WRN inhibitor	Pol kappa inh
COc1ccccc1Nc1nc(NCCCN(C)C)nc(N)c1[N+](=O)[O-]	18µM	.	.	79µM	.
C[C@@H]1OC(OC2CC[C@@]3(C)C(CC[C@@]4(C)C3CC=C3C5CC(C)(C)CC[C@]5(C(=O)OC5OCC(O)[C@@H](O)[C@@H]5OC5O[C@@H](C)[C@H](O[C@H]6OC(CO)C(O)C(O)C6O)C(O)C5O)C(O)C[C@@]34C)C2(C)C)C(O)C(O)[C@H]1OC1OCC(O)C(O)[C@H]1O (stereo partly specified)	/	/	/	/	25µM
O=C(/C=C/c1ccco1)NCC(=O)N/N=C/c1ccc(Cl)cc1	.	.	.	.	.
NC(=O)[C@@H]1CSSCCC(=O)N[C@@H](CCCCN=C(N)N)C(=O)NCC(=O)N[C@@H](CC(=O)O)C(=O)N[C@@H](Cc2c[nH]c3ccccc23)C(=O)N2CCC[C@H]2C(=O)N1	/	/	/	/	.[19.4 µM]
Cc1ccc(C2=NN(C(=O)CCC(=O)O)C(c3cn(-c4ccccc4)nc3-c3ccc(C)cc3)C2)cc1 (stereo unspecified)	22µM	.	?	?	.
COc1ccc(NC(=O)c2cc(-c3ccco3)nc3ccccc23)cc1	/	?	.	.	.
Cc1ccc(-c2nn(CCC(=O)O)cc2/C=C\C(=O)c2ccc(Br)cc2)cc1	.	40µM	79µM	?	.
S=c1[nH]nc(-c2ccc(Cl)cc2)n1/N=C/C=C/c1ccco1	25µM	.	?	.	.
O=C(O)CCC(=O)N1CCc2cc(S(=O)(=O)N3CCN(c4ccc(F)cc4)CC3)ccc21	22µM	?	.	.	.
CC(C)c1ccc(NC(=O)c2cc(S(=O)(=O)NCc3ccccc3Cl)ccc2F)cc1	.	.	.	/	.
CCn1c(SCC(=O)Nc2ccc(-c3nc4ccc(C)cc4s3)cc2)nnc1-c1ccccc1	7.9µM	/	/	/	/
CC(=O)Nc1ccc(/C=C/c2sc3ccccc3[n+]2CCCCI)cc1	/	79µM	/	/	45µM
CCOC(=O)c1ccc(NS(=O)(=O)c2ccc(SC)cc2)cc1	.	79µM	.	.[11.6 µM]	.
Cc1ncsc1CCOC(=O)c1ccc(N2CCOCC2)c([N+](=O)[O-])c1	.	.	.	.	.
COc1cccc(C2c3[nH]c4ccccc4c3C[C@H]3C(=O)N(C4CC4)CC(=O)N23)c1 (stereo partly specified)	.	32µM	?	.	.
O=c1cc2nc(-c3ccccc3F)nc(SCc3ccc(Br)cc3)n2[nH]1	32µM	?	?	/	?
CCOc1ccc(/C=C/c2nc3ccccc3n2S(=O)(=O)c2cccc(Cl)c2)cc1	.	.	.	/	?
NS(=O)(=O)c1nn2cc(-c3ccccc3)nc2s1	/	/	/	/	.
O=C(NN1C(=O)/C(=C/C=C/c2ccccc2)SC1=S)c1ccncc1	.	?	.	.	.
COc1ccc(NS(=O)(=O)c2ccc(O)c(NC(=O)c3cc4c(C)nn(-c5ccc(F)cc5)c4s3)c2)cc1	10µM	28µM	20µM	?	?
COc1ccc(C(=O)n2nc(-c3ccco3)nc2N)cc1	25µM	.	.	.	.
COc1ccc2[nH]c3c4c(ccc3c2c1)C(=O)C=CC4=O	.	32µM	?	.	.
Cc1ccccc1-c1cc2nc(C)c(Cl)c(=O)n2[nH]1	/	.	.	.	.
COc1ccc(-c2cc3nc(C)c(CCC(=O)N4CCN(c5ccc(F)cc5)CC4)c(C)n3n2)c(OC)c1	.	.	.	/	.
O=C(Nc1ccc(OC(F)F)cc1)c1nc(SCc2ccccc2F)ncc1Cl	/	.	/	/	.
O=C(/C=C/c1ccco1)NCC(=O)N/N=C/c1ccc([N+](=O)[O-])cc1	?	40µM	45µM	.[11.6 µM]	?
Cc1cc2ccccn2c1C(=O)c1nc(NCc2ccccc2)ncc1Cl	.	79µM!	.	.	.
COC(=O)[C@@H]1CCCN1S(=O)(=O)Cc1ccccc1	/	.	/	/	.
O=C(O)C(c1ccccc1)N1C(=O)/C(=C/c2cccs2)SC1=S (stereo unspecified)	.	?	.	.	.
